Results on 53 compounds are retold here after PubChem BioAssay AID686978 (National Center for Advancing Translational Sciences (NCATS), 2013).

Screen size: about 420,000 compounds; about 64,000 (15%) were called active. Inconclusive results (about 27%) are left out. A selection follows. Unmarked numbers belong to inactive results. Calls come from the whole dose curve; as a rule, active = well fitted inhibition curve with a large enough effect; inconclusive = small, poorly fitted or top-dose-only effect; inactive = flat fitted curve, though single readings scatter.
% is set by controls: 0 for no effect and ±100 for the full control effect; potency is the fitted concentration of half-maximal effect.

This test can be described thus: qHTS for Inhibitors of human tyrosyl-DNA phosphodiesterase 1 (TDP1): qHTS in cells in absence of CPT. Note: nearly all actives have a fitted effect of over 55% in size. Conditions: DT40 Tdp1-/- hTDP1 cells, no CPT, ATP luminescence, 48 h; activity change, negative = growth inhibition: at 46.2 µM (top of the series). In short, it runs like this:
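Stably hTDP1-transfected Tdp1-null chicken DT40 cells were treated with library compounds minus camptothecin and grown for at least 48 hr at 37 °C, after which cellular ATP was quantified by luminescence.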
(Quantitative high-throughput screening tests each substance at several concentrations.)
On to `O=S1(=O)C=C(SCCN2CCCC2)c2ccccc21`, for which the “activity change, negative = growth inhibition” value was -17.4%.

`Cc1ccc(C2SCC(=O)N2c2ccccc2)cc1` (stereo not drawn): the “activity change, negative = growth inhibition” value is 8.15%.

For the compound `COc1cccc(C(=O)NC2(C(F)(F)F)C(=O)Nc3c2c(=O)[nH]c(=O)n3-c2ccc(C)cc2)c1` (stereo not drawn), the Potency is 23.1 µM (active).

For `CCOC(=O)N1CCN(C(=O)c2n[nH]c(=O)c3ccccc23)CC1`, the “activity change, negative = growth inhibition” value is -14%.

On to `O=C1CCCCC(=O)c2ccccc2N1`, for which the “activity change, negative = growth inhibition” value is -4.74%.

As for `CC(C)COc1ccc(C(=O)OCC(=O)NCCC2=CCCCC2)cc1`, the “activity change, negative = growth inhibition” value was -16.4%.

Regarding `CCOC(=O)N1CCN(C(=O)c2cc3c(-c4ccc(Cl)cc4)nn(C)c3s2)CC1`, the Potency is 11.6 µM (active).

`C=C(Cl)COC(=O)C1C2C=CC(C2)C1C(=O)O` (stereo not drawn): the “activity change, negative = growth inhibition” value is 0.932%.

As for `COC(=O)Nc1ccc(S(=O)(=O)N2CCN(CCN3C(=O)C4C5C=CC(C5)C4C3=O)CC2)cc1` (stereo not drawn), the “activity change, negative = growth inhibition” value is -6.58%.

In the case of `CCCc1nnc(NC(=O)c2cccs2)s1`, the “activity change, negative = growth inhibition” value is 6.66%.

Take `CCOC(=O)c1sc2nc(CSCC(=O)OCc3ccc(C(=O)OC)o3)[nH]c(=O)c2c1C`: the “activity change, negative = growth inhibition” value is -10.1%.

As to `Cc1nn(CC(=O)N/N=C/c2ccc(F)cc2)c(C)c1[N+](=O)[O-]`, the “activity change, negative = growth inhibition” value is 4.7%.

As for `CCCCCCCCCCOC(=O)Cn1c(COc2ccc(C)cc2)[n+](C)c2ccccc21`, the Potency was 3.26 µM (active).

For the compound `Nc1c(C(=O)Nc2ccc3c(c2)OCCO3)nnn1Cc1ccccc1`, the “activity change, negative = growth inhibition” value is -27.2%.

Turning to `CN(C)C(=O)c1cccn(Cc2cccc(C(F)(F)F)c2)c1=O`, the “activity change, negative = growth inhibition” value was 2.44%.

As to `O=C(Nc1ccc2ccccc2c1)/C(=C\c1ccc2c(c1)OCO2)NC(=O)c1ccco1`, the “activity change, negative = growth inhibition” value is -4.08%.

With `CCOc1ccc2ccccc2c1/C=N/NC(=O)c1c(C)cc(C)[nH]c1=O`, the “activity change, negative = growth inhibition” value was -10.3%.

As to `Cc1cc(=O)oc2c1c(C)nn2-c1ccc(Cl)cc1`, the “activity change, negative = growth inhibition” value is -23.9%.

On to `O=C(Nc1ccc(Cl)cn1)c1cnn2cccnc12`, for which the “activity change, negative = growth inhibition” value is -23%.

Turning to `Cc1ccnc(NS(=O)(=O)c2ccc(NC(=O)c3oc4ccc(F)cc4c3C)cc2)n1`, the “activity change, negative = growth inhibition” value is 16.5%.

With `CCCCOc1ccc(C(C)(O)CCN2CCOCC2)cc1` (stereo not drawn), the “activity change, negative = growth inhibition” value was -21.9%.

In the case of `COc1ccccc1NS(=O)(=O)N(C)C`, the “activity change, negative = growth inhibition” value was -6.71%.

In the case of `CCS(=O)(=O)NCCc1ccc(OC)c(OC)c1`, the “activity change, negative = growth inhibition” value is -19.1%.

On to `COc1ccc(-n2nnnc2SCC(=O)NCc2cccs2)cc1`, for which the “activity change, negative = growth inhibition” value is 4.79%.

In the case of `Cn1c(=O)[nH]c(=O)c2c1nc(NCCCn1ccnc1)n2Cc1cccc(Br)c1`, the “activity change, negative = growth inhibition” value is -8%.

Take `COCCCNC(NC(=O)c1ccc(OC)cc1)C(Cl)(Cl)Cl` (stereo not drawn): the “activity change, negative = growth inhibition” value is -25.3%.

With `CSCCC(C(=O)NC1=NCCS1)N1C(=O)c2ccccc2C1=O` (stereo not drawn), the “activity change, negative = growth inhibition” value was -1.2%.

Turning to `CC(C)C(=O)NC(NC(=S)NC1CCS(=O)(=O)C1)C(Cl)(Cl)Cl` (stereo not drawn), the “activity change, negative = growth inhibition” value was -0.69%.

As to `CCOP1(=O)C=C(C(C)(C)C)OC1c1ccc(F)cc1` (stereo not drawn), the “activity change, negative = growth inhibition” value is -5.51%.

Consider `CCCNc1ncnc2sc(C)c(C)c12`, for which the Potency was 13 µM (active).

Turning to `CNC(=O)c1ccc(NC(=O)c2cccc(C(F)(F)F)c2)cc1`, the “activity change, negative = growth inhibition” value is -13.5%.

With `NC(=S)N/N=C/c1coc2cc(Cl)ccc2c1=O`, the “activity change, negative = growth inhibition” value was -10.4%.

With `Cc1ccc(-c2cc(C(=O)NC3CCN(Cc4ccccc4)CC3)c3ccccc3n2)cc1`, the Potency was 16.4 µM (active).

In the case of `COc1cccc(CC(=O)Nc2nc(-c3ccc(OC)c(OC)c3)cs2)c1`, the Potency was 18.4 µM (active).

In the case of `CNc1nc(Nc2ccc(C)c(Cl)c2)nc(N)c1[N+](=O)[O-]`, the Potency is 6.51 µM (active).

As for `COc1ccc(N/C=C(\C2OC(=O)c3ccccc32)[N+](=O)[O-])cc1` (stereo not drawn), the Potency is 23.1 µM (active).

In the case of `CS(=O)(=O)N1CCC(C(=O)N2CCN(c3ccccc3)CC2)CC1`, the “activity change, negative = growth inhibition” value is -8.27%.

Regarding `O=C(CN1C(=O)c2ccccc2C1=O)NCc1ccc(C(=O)O)cc1`, the “activity change, negative = growth inhibition” value was -16.5%.

For `COc1ccc(OC)c(CCNC(=O)CCn2ccc3cc(S(=O)(=O)N4CCCC4)ccc32)c1`, the “activity change, negative = growth inhibition” value was -2.31%.

Consider `O=Cc1ccc(OCc2cn3ccccc3n2)cc1`, for which the “activity change, negative = growth inhibition” value is -22.8%.

On to `Cc1nc(NCCN)c(C#N)c2c1COC(C)(C)C2`, for which the “activity change, negative = growth inhibition” value is -19.8%.

Consider `CC(=O)Oc1c2c(c3c(c1CC=C(C)C)O[C@@]14C(=CC5CC1C(C)(C)OC4(C/C=C(\C)C(=O)O)C5=O)C3=O)OC(C)(CCC=C(C)C)C=C2` (stereo partly drawn), for which the Potency is 1.3 µM (active).

Take `CCn1c(=S)sc2c(=O)n(CC(=O)Nc3ccc(OC)cc3)c(C)nc21`: the “activity change, negative = growth inhibition” value was 8.25%.

With `Cc1ccc(NC(=O)CSc2nnc(CNC(=O)c3ccccc3F)o2)cc1Cl`, the “activity change, negative = growth inhibition” value was 6.65%.

As to `C=CCOc1ccc(C(=O)Nc2ccccc2C(=O)N2CCCC2)cc1`, the “activity change, negative = growth inhibition” value was -21%.

Take `CCC(=O)Nc1ccccc1-c1nc2ccccc2n(CC(=O)Nc2ccc(C)c(C)c2)c1=O`: the “activity change, negative = growth inhibition” value is -29%.

Take `Cc1cc(NC(=O)CSc2nccn2-c2ccc([N+](=O)[O-])cc2)no1`: the “activity change, negative = growth inhibition” value was 2.54%.

As for `Nc1ncnc2c1ncn2[C@@H]1O[C@H](C(=O)NCC(F)(F)F)[C@@H](O)[C@H]1O`, the “activity change, negative = growth inhibition” value is 2.82%.

On to `CCC(C)(C)NC(=O)C(c1ccc(O)cc1)N(C(=O)Cn1nnc2ccccc21)c1ccc(NC(C)=O)cc1` (stereo not drawn), for which the “activity change, negative = growth inhibition” value is 3.11%.

In the case of `Cc1cnc(CN(C)C(=O)C2CCC(=O)N(CCc3cccc(F)c3)C2)[nH]1` (stereo not drawn), the “activity change, negative = growth inhibition” value was 22.2%.

On to `CCc1cc2c(NC3CCCC3)ncnc2s1`, for which the Potency is 4.61 µM (active).

As to `Cc1cccc(N(CC(=O)N2CCOCC2)S(C)(=O)=O)c1`, the “activity change, negative = growth inhibition” value was -1.19%.

Turning to `COC(=O)CCNc1ccc2c(c1)OCCO2`, the “activity change, negative = growth inhibition” value is -12.9%.
